Assay outcomes as filed in PubChem.
The list is not random: actives were taken first. Their share in the collection is about 7.5%.
Rab9 promoter act: activates the Rab9 promoter; Huh7 Rab9 promoter-luciferase reporter, luminescence, 24 h; 2.8% of 320,000 active; Potency, µM (titrated, usually from 9.22 µM), for the others: top-dose activation, negative = inhibition, usual class: activators; further: % of control where 0% means no effect; nearly all actives have a fitted effect of over 60% in size
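Promoter activation is measured as luciferase luminescence in Huh7 cells stably transfected with a Rab9 promoter–luciferase construct, following 24 h compound exposure at 37 °C and 10 min reagent incubation at ambient temperature.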
SMN2 splice enh: enhancers of SMN2 splice variant expression. HEK293 SMN2-luciferase splicing reporter, luminescence, 30-36 h. Potency, µM (highest dose often 46.1 µM), inactives show at the highest dose activity change, positive = activation, most hits filed as activators. 2.8% of 210,000 active. AID 1458; further: % of control where 0% means no effect; nearly all actives have a fitted effect of over 55% in size
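HEK293 cells carry an SMN2 minigene-luciferase reporter in which exon 7 inclusion puts luciferase in frame. Cells were seeded at 2000 cells/well, attached for 10-12 hours, then exposed to compounds for 30-36 hours at 37C before ONE-Glo luminescence.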
NPC1 promoter act: NPC1 promoter activation | 2.4% of 320,000 active | Huh7 NPC1 promoter luciferase reporter, 24 h | Potency, µM (highest dose often 9.22 µM), for the others: at the highest dose activation, usual class: activators; further: % of control where 0% means no effect; nearly all actives have a fitted effect of over 60% in size
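Huh7 cells stably carrying NPC1 promoter–luciferase, plated in Opti-MEM with 10% FBS for 2 h, were exposed to compound in DMSO for 24 h at 37 °C; luciferase reagent was added for 10 min and luminescence read.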
FLuc counter: counter-screen for miR-21 project: firefly luciferase inhibitors or activators; purified FLuc, Km substrates, luminescence inhibition; 6.9% of 360,000 active; P08659; Potency, µM (highest dose often 57.5 µM), for the others: at the highest dose activity change, negative = inhibition, usual class: inhibitors;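 further: plate controls were vehicle for no effect and reference inhibitor for full effect; nearly all actives have a fitted effect of over 55% in size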
Target sequence (P08659 whole entry, looked up): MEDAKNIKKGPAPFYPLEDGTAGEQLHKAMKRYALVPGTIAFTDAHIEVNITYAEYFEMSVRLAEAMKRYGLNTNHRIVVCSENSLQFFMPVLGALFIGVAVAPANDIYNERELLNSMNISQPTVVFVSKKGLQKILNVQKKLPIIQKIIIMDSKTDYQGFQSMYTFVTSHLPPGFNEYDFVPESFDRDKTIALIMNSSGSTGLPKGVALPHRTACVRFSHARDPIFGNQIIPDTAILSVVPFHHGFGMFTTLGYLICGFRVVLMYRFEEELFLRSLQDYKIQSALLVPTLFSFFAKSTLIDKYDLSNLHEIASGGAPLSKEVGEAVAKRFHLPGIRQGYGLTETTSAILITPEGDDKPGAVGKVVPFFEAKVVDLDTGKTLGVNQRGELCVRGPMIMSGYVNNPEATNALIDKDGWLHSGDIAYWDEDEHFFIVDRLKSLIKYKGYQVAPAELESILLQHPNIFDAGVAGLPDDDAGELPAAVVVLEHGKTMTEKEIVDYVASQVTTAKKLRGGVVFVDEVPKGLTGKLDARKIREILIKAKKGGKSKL
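Purified P. pyralis luciferase, 10 nM final, with Km-level 10 uM D-luciferin and 10 uM ATP in 50 mM Tris acetate pH 7.5, 10 mM Mg acetate, 0.01% Tween-20, 0.05% BSA; 6-point qHTS titration about 60 µM downward; luminescence read.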
ELG1 genotox: induces genotoxicity in HEK293T cells with luciferase-tagged ELG1 | 1.3% of 330,000 active | AID 504466 | HEK293T ELG1-luciferase reporter, luminescence, 16 h | Potency, µM (top dose mostly 46 µM), for the others: at the top dose activity change, positive = activation, most hits filed as activators; further: % of control where 0% means no effect; nearly all actives have a fitted effect of over 60% in size
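HEK293T cells expressing luciferase-tagged ELG1 were exposed to compound or DMSO vehicle for 16 hr at 37 °C and 5% CO2. Luciferase activity was then measured with ONE-Glo after 30 min at room temperature.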
KinaseGlo FLuc: Kinase-Glo luciferase inhibition (counter-screen); Q27757; Kinase-Glo luciferase, ATP luminescence, 8 min; Potency, µM (highest dose often 38.3 µM), for inactives: at the highest dose activity change, negative = inhibition, actives largely listed as inhibitors; 0.28% of 200,000 active; AID 1379; further: on the % scale 0 is the no-effect control and ±100 the full control effect; nearly all actives have a fitted effect of over 60% in size
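Compound is pinned into ATP-containing buffer (10 uM ATP, imidazole pH 7.2, 7 mM MgCl2). Kinase-Glo luciferase reagent is then added. Light output is recorded following an 8-min room-temperature incubation.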
* marks the source's active call; other numbers are inactive results; u = inconclusive; x = no result given. The call rests on the fitted dose curve; in most records, active means well fitted curve in the direction sought with a large enough effect; inconclusive means small, poorly fitted or top-dose-only effect, or another doubt; inactive means no such curve, though single readings can be large; an effect the other way counts as inactive or inconclusive. Potency means the concentration at half of the fitted maximal effect.

SMILES	Rab9 promoter act	SMN2 splice enh	NPC1 promoter act	FLuc counter	ELG1 genotox	KinaseGlo FLuc
CC(C)(C)c1ccc(C(=O)NCCC(=O)N2CCCC2)cc1	3.98µM*	x	2.24µM*	9.53µM*	20.6µM*	x
Cc1ccc(C(=O)NCCC(=O)N2CCOCC2)cc1	2.51µM*	x	1.58µM*	10.7µM*	13µM*	x
COc1ccc(/C=C/C(=O)c2cccs2)c(OC)c1	x	x	x	x	x	-20.4%
COc1ccccc1N1C(C)=CC(=C(C#N)c2nc3ccccc3s2)C=C1C	2.6%	-42.9%	15.7%	3.01µM*	14.1%	4.3%
COc1ccc(S(=O)(=O)NCc2ccc(C(=O)O)cc2)cc1	-0.7%	3.0%	-2.7%	0.4%	0.1%	4.3%
Cc1nc(NC(=O)c2ccccc2O)sc1C	3.16µM*	x	3.98µM*	5.36µM*	5.8µM*	x
O=C(Nc1c2c(nn1-c1ccc(Cl)cc1)CS(=O)(=O)C2)c1cccc(Cl)c1	x	x	x	-15.8%	x	x
COc1cc(-c2nnn(Cc3ccccc3C)n2)cc(OC)c1OC	3.6%	x	-5.2%	0.7%	5.7%	x
Cc1ccc(NC(=O)C2COc3ccccc3O2)c(C)c1 (stereo unspecified)	3.8%	x	26.7%	u	10.8%	x
Fc1ccc(/C=N/c2c(-c3ccc(F)cc3)nc3n2CCS3)cc1	-7.2%	7.4%	-0.4%	1.4%	2.0%	-3.1%
CC(=O)c1cccc(NC(=O)c2cccc(NC(=O)c3ccco3)c2)c1	7.5%	x	-1.2%	-14.9%	-3.2%	x
COc1ccc(N/C=C2\CCOC2=O)cc1	9.6%	-5.9%	4.5%	2.3%	11.9%	-0.3%
O=C(NCCc1ccc(F)cc1)C(=O)NCC(c1cccs1)S(=O)(=O)c1ccc(F)cc1 (stereo unspecified)	x	x	x	-8.5%	x	x
Cc1ccc(-c2cc(C(=O)NCc3cnn(C)c3C)c3cc(Br)ccc3n2)cc1	1.4%	14.9%	18.3%	2.13µM*	5.6%	-5.4%
CCCCOc1cccc(C(=O)N(Cc2sccc2C)C2CCS(=O)(=O)C2)c1 (stereo unspecified)	x	-25.6%	x	-7.9%	x	x
Cc1cccc(NC(=S)NC(=O)/C=C/c2ccco2)n1	3.55µM*	-5.1%	u	u	u	-1.6%
CC1CCc2sc(C(=O)OCC(=O)NCc3ccccc3)cc2C1 (stereo unspecified)	-0.9%	x	-1.2%	6.8%	10.1%	x
CCc1[nH]nc(C(=O)N/N=C/c2ccncc2)c1C	3.16µM*	x	2.82µM*	10.7µM*	23.1µM*	x
COc1cccc(N2CC(O)=C(c3nc4ccccc4s3)C2=N)c1	-1.3%	u	-5.4%	21.3µM*	u	-2.8%
CC(=O)Nc1ccc(NC(=O)COc2cc(O)c3c(c2)OC(C)(C)CC3=O)cc1	1.8%	x	10.8%	21.3µM*	10.2%	x
CC(=O)Nc1ccc(S(=O)(=O)Nc2cc(C)cn(Cc3ccccc3)c2=O)cc1	2.7%	x	-0.9%	4.1%	-9.8%	x
O=C(Nc1ccccc1)O/N=C/c1ccncc1	4.8%	2.2%	3.2%	u	6.5%	1.5%
Cc1nn2cc(-c3ccc(Cl)cc3)cnc2c1Cl	3.16µM*	5.62µM*	3.55µM*	u	u	-12.1%
CCCCc1nc(C(N)=O)c2[nH]c(=O)n(-c3ccc(OCC)cc3)c2n1	-4.5%	x	2.1%	3.0%	-0.3%	x
CC(=O)N1CCN(C(=O)CNC(=O)c2cccs2)CC1	-3.4%	x	0.2%	x	-1.7%	x
SMILES	Rab9 promoter act	SMN2 splice enh	NPC1 promoter act	FLuc counter	ELG1 genotox	KinaseGlo FLuc
CC1(C)Oc2ccc(NC(=O)C3COc4ccccc4O3)cc2O1 (stereo unspecified)	0.501µM*	-22.6%	1.58µM*	1.9µM*	u	-21.8%
Cc1c(NC(=O)Nc2ccc3c(c2)OCO3)cccc1[N+](=O)[O-]	u	x	3.16µM*	u	14.1%	x
COc1ccc2c(c1)c(=O)oc1c(C)c(OCC(=O)N3CCc4ccccc4C3)ccc12	6.7%	-18.2%	-2.1%	-13.1%	1.8%	-6.7%
CN(C(=O)CSc1nc2ccccc2o1)C1CCCCC1	2.82µM*	x	2.24µM*	7.57µM*	u	x
CN(C)S(=O)(=O)c1cccc(-c2nnc(-c3ccccc3)o2)c1	u	10.5%	u	23.9µM*	u	-1.7%
COc1ccc(C(=O)N/N=C/c2cccc3cccnc23)cc1	-10.3%	-14.0%	-3.7%	7.57µM*	2.0%	-5.2%
C=CCNC(=O)c1ccc(OC2CCN(S(=O)(=O)N(C)C)CC2)cc1	u	x	16.0%	16.9µM*	13.8%	0.9%
Cc1ccc2nc(/C(C#N)=C/c3cccc(Br)c3)[nH]c2c1	x	-3.4%	x	u	x	x
c1ccc(CNc2ncnc3nc[nH]c23)cc1	2.5%	-3.4%	1.2%	-2.1%	-4.8%	-0.4%
Cc1ccc(-n2cc(CN3CCC(O)(c4ccccn4)CC3)c(-c3ccc(F)cc3)n2)cc1	-20.5%	x	-3.6%	16.9µM*	-5.7%	-1.7%
Cc1ccc(CN2CCN(/N=C/c3ccc(O)c(O)c3)CC2)cc1	-1.5%	x	-13.3%	-10.3%	17.0%	x
COc1ccc(CNC(=O)c2ccc3nc(-c4ccc(F)cc4)c(-c4ccc(F)cc4)nc3c2)cc1	x	x	x	5.0%	x	x
CS(=O)(=O)N1CCN(c2ccc(NC(=O)c3ccc([N+](=O)[O-])o3)cc2)CC1	2.24µM*	x	u	-16.3%	u	x
O=C(NC(=S)Nc1nc2ccccc2s1)c1cccs1	3.55µM*	2µM*	u	1.07µM*	u	0.2%
CCOc1ccc(/C=N/Nc2ccccn2)cc1	0.501µM*	1.58µM*	1.26µM*	1.2µM*	2.31µM*	10µM*
COc1ccccc1OCC(=O)NCCSCc1ccccc1Cl	-0.2%	19.3%	2.6%	-15.4%	1.5%	1.8%
CN(C)/C=C1\C(=O)N(c2ccc(Cl)cc2)CS1(=O)=O	u	29.1%	3.16µM*	16.9µM*	u	-9.1%
Cc1cc(C)c2oc(-c3cccc(NC(=O)c4ccc(-c5cccc([N+](=O)[O-])c5)o4)c3)nc2c1	x	8.7%	x	-13.0%	x	x
Cc1ccccc1-c1nc(-c2ccccn2)no1	0.447µM*	1.12µM*	u	0.477µM*	u	6.31µM*
Cc1cc(NC(=O)CSc2nc3c(sc4ccccc43)c(=O)n2CCCN2CCOCC2)n[nH]1	-20.2%	35.5µM*	4.6%	2.8%	6.6%	1.9%
CC(C)N(C(C)C)S(=O)(=O)c1ccc(N2CCc3ccccc3C2)nc1	3.98µM*	x	u	13.5µM*	u	x
O=[N+]([O-])c1ccc(-c2nc3ccc([N+](=O)[O-])cc3[nH]2)cc1	u	x	1.58µM*	2.69µM*	0.2%	-4.1%
CC(=O)c1ccc(NC(=O)c2ccc(-c3nc(COc4ccc(C)cc4)c(C)o3)cc2)cc1	x	x	x	-0.5%	x	x
O=C(O)/C=C/C(=O)Nc1cccnc1	-5.4%	8.7%	2.0%	-1.3%	4.5%	-1.1%
CC1Cc2cc(S(=O)(=O)CCC(=O)Nc3ccccc3F)ccc2N1C(=O)C1CC1 (stereo unspecified)	x	x	x	-6.9%	x	x
Cc1cc(C)n2nc(C(=O)Nc3ccc4c(c3)OCO4)cc2n1	3.16µM*	7.94µM*	1.26µM*	4.78µM*	2.06µM*	-13.2%
